This note sets out measurements from PubChem BioAssay AID1259343 (VanderVen Lab, College of Veterinary Medicine, Cornell …, 2017).

In all, about 6,200 compounds went through this assay and about 2,900 (47%) were called active. No stated cut-off is given here; in the data, active means inhibition above about 50%; inactive means the rest. So high a share suggests a set chosen from earlier hits. The list shows a part of the results.

The assay is described as follows: Mycobacterium tuberculosis growth inhibition, primary screen (AID 1259343). As to conditions: inhibition: at 10 µM, hits give high values; outcome: 10 uM.
One may read the inhibition as the drop in the measured response relative to a control, in per cent. Take `O=C(NNc1ccc(Cl)c(Cl)c1)c1ccc(NC(=O)C2CC2)cc1`: the inhibition was 96.5% (active). With `CC(C)=CCC/C(C)=C/C(=O)NCc1ccccn1`, the inhibition was -13% (inactive).

As to `c1ccc(-c2nc3c(NC4CCCCC4)nccc3[nH]2)cc1`, the inhibition was 76.1% (active). On to `O=C(Cc1noc(C2CC2c2ccc(Cl)cc2)n1)NC1CCCC1` (stereo not drawn), for which the inhibition is 91.9% (active).

For `Cc1ccc(/C(N)=N\OC(=O)CCc2ccccc2)cc1`, the inhibition was 29.4% (inactive). With `O=C(CSC1=NS(=O)(=O)c2ccccc2N1)Nc1ccccc1`, the inhibition was 31.9% (inactive). As for `O=C(O)CC1SC(=NN=C2c3ccccc3-c3ccccc32)NC1=O` (stereo not drawn), the figure is 24.2% (inactive); as for `CCOc1ccc(C(=O)Nc2cc(C)nn2-c2nc(C)cc(=O)[nH]2)cc1`, 102% (active). For the compound `CCCN(CC(=O)N(Cc1ccccc1)Cc1sccc1C)C(=O)Nc1ccc(C(=O)OCC)cc1`, the inhibition was 89.4% (active). As for `CCCSc1n[nH]c(=S)s1`, the figure is -46% (inactive). For `COc1ccc2cc(C(=O)C3CCCN(Cc4cccc(C)n4)C3)ccc2c1` (stereo not drawn) the value was 42.4% (inactive). As for `CC1CN(C(=O)CN2CCc3sccc3C2c2cccc(F)c2)CCN1C(=O)Nc1ccc([N+](=O)[O-])cc1` (stereo not drawn), the figure is -36.2% (inactive). Regarding `Nc1ccc(F)cc1-c1nc(CCOc2ccccc2)no1`, the inhibition is 74.1% (active). In the case of `CC(C)c1ccc(-c2nnc(N)s2)cc1`, the inhibition is 72.1% (active).

For the compound `CCc1cc(=O)[nH]c(-n2nc(C)cc2N)n1`, the inhibition is 83.4% (active). Regarding `CC(NCc1cc(=O)n2cc(Br)ccc2n1)c1cc(F)c(Cl)cc1Cl` (stereo not drawn), the inhibition was 27.6% (inactive).

`CNc1nc(=S)[nH]c2ccccc12`: the inhibition was 72.5% (active).

For the compound `CCOC(=O)c1cc([N+](=O)[O-])nn1Cc1ccc(Cl)c(Cl)c1`, the inhibition is 19.4% (inactive). As for `O=S(=O)(NC1CCCCCC1)c1ccc(Cl)cc1`, the figure is 76.5% (active); as for `Cc1ccc(C(C)NC(=O)CN(C(=O)Cn2cnc(C)c2C)C(C)c2ccc(C)c(C)c2)cc1C` (stereo not drawn), 37.8% (inactive). As for `C/C(Cl)=C\COc1cc(C)nc2ccc(Br)cc12`, the figure is 99.8% (active).

Take `Fc1cccc(Oc2ccc3c(C4CC4)noc3n2)c1`: the inhibition was 69.2% (active). As for `COc1ccc(Nc2nc3cc(Cl)ccc3o2)cc1Cl`, the inhibition was 21.2% (inactive).

As for `NC(c1csc(Nc2nncc3ccccc23)n1)C1CCCCC1` (stereo not drawn), the inhibition is 97.4% (active). As for `Cc1csc(C(C#N)C(=O)Nc2ccccc2)n1` (stereo not drawn), the figure is -32.9% (inactive); as for `Cc1cc(C)cc(Nc2nc(-c3ccc(F)cc3)cs2)c1`, 51.7% (active); as for `CCCCCn1c(=O)c2c(nc3n2CC(C)CN3C2CCCCC2)n(C)c1=O` (stereo not drawn), 92.2% (active). On to `Cc1cc(C)nc(Nc2nc(C(N)Cc3ccc(C(F)(F)F)cc3)cs2)n1` (stereo not drawn), for which the inhibition is 79.2% (active).
